Most compounds without a hit are left out; they make up all but 4.1% or so of the library.
ssDAF12 agonist: activators of S. stercoralis DAF-12 nuclear receptor. HEK293 ssDAF-12/GRIP1 lit1-tk-luc reporter, luminescence; % of 3 µM dafachronic acid response. 1% of 370,000 active. activation, % at 6.8 µM. AID 652126;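 active = activation above the mean over all tested compounds plus 3 SD, cut at about 0.9% in these data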;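 also: 0% = DMSO-only wells and 100% = 3 µM delta7-dafachronic acid wells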
hgDAF12 agonist: activates the H. glycines DAF-12 receptor ligand-binding domain. HEK293 GAL4-hgDAF12 UAS-luciferase reporter, agonist luminescence; normalized to butyrate control. activation, % at 6.8 µM. 1.8% of 370,000 active. AID 687014;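 active = activation above a cutoff set at the mean of all screened compounds plus 3 SD, cut at about 10% in these data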;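 also: 0% = DMSO wells and 100% = sodium butyrate wells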
hcDAF-12 act: activates DAF-12 receptor from parasite H. contortus; activation, % at 6.8 µM; AID 652067; 1.4% of 370,000 active; HEK293 hcDAF-12 lit1-tk-luc reporter, luminescence; 0% DMSO, 100% Δ7-dafachronic acid;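 active = activation above the mean of all tested compounds plus 3 SD, cut at about 5.5% in these data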;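 also: 100% = response to 3 µM Δ7-dafachronic acid high control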
DAX1 inh-1: inhibits human nuclear receptor DAX1 | HEK293 Gal4-DAX1 luciferase reporter, luminescence | AID 504766 | inhibition, % at 6.75 µM | 0.99% of 340,000 active;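 active = inhibition above the mean over all tested compounds plus 3 SD, cut at about 4.2% in these data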;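 also: 0% = DAX1-transfected cells with DMSO and 100% = empty-vector control cells with DMSO; inhibition shows as a rise in luminescence from relieved DAX1 repression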
DAX1 inh-2: blocks DAX1 repression of SF-1 activated StAR promoter. HEK293T StAR-luciferase reporter, SF-1/DAX-1 repression relief. inhibition, % at 6.8 µM. 1.1% of 370,000 active;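 active = inhibition above the mean over all tested compounds plus 3 SD, cut at about 3.6% in these data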;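 also: 0% = DAX-1 cells with DMSO and 100% = cells lacking DAX-1 with DMSO; higher inhibition means more luminescence from relief of DAX-1 repression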
LXRb hcDAF ctr: activates human LXR-beta, counter-screen for hcDAF-12 agonists; AID 743027; 3,400 tested, under 10 active; shares compounds with hcDAF-12 act; HEK293 Gal4-LXR tk-luc reporter, luminescence, 24 h; normalized: DMSO 0%, positive control 100%; activation, % at 6.8 µM;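 active = mean percent activation of the reporter above a cutoff set as the average over tested compounds plus their standard deviation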
Target sequence (P55055 whole entry, looked up, the tested form may be a part): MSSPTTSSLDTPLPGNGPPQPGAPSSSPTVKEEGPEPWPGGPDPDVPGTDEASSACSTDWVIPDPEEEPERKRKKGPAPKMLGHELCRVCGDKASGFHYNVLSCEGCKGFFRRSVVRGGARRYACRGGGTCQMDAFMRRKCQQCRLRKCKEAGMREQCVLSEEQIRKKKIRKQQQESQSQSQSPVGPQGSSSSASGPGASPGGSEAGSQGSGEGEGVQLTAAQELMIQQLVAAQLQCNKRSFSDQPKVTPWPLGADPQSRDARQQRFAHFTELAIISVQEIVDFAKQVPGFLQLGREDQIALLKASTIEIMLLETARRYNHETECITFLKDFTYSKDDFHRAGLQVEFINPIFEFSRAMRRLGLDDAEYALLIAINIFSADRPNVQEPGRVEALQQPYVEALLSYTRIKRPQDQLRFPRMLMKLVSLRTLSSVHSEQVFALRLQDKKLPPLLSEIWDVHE
hcDAF12 ag: hcDAF-12 agonism, confirmation assay | shares compounds with hcDAF-12 act | 61% of 3,400 active | activation, % at 6.8 µM | HEK293 hcDAF-12 lit1-tk-luc reporter, luminescence; % of Δ7-dafachronic acid response;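 active = mean activation across triplicate tests above the threshold derived from the earlier primary screen, cut at about 5.5% in these data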;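 also: 0% = DMSO only wells and 100% = 3 µM Δ7-dafachronic acid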
An asterisk follows results filed as active.

Results for COc1ccc(Cn2cc(CN3[C@@H](c4ccccc4)COc4cc(Br)ccc4S3(=O)=O)nn2)cc1 ?
ssDAF12 agonist: -1; hgDAF12 agonist: 0; hcDAF-12 act: 2; DAX1 inh-2: 0

What do the screens show for `O=C(CSc1nc2sc3c(c2c(=O)n1-c1ccc(Cl)cc1)CCC3)Nc1ccc(C(=O)O)cc1`?
ssDAF12 agonist: -1; hgDAF12 agonist: 0; hcDAF-12 act: 7.9*; DAX1 inh-2: 1; LXRb hcDAF ctr: 0; hcDAF12 ag: 2

How did NC(=O)c1ccccc1OCc1nc2ccccc2s1 do in these assays?
ssDAF12 agonist: 0; hgDAF12 agonist: 13*; hcDAF-12 act: 14*; DAX1 inh-1: 2; DAX1 inh-2: 2; LXRb hcDAF ctr: 1; hcDAF12 ag: 14*

How did CC(=O)NC(C)C(=O)N1CCCC1C(=O)N1CCCC1C(=O)NC(C)C(=O)NC1C(=O)NC(CC(C)C)C(=O)NC2CCCCNC(=O)CCC(C(=O)NC(Cc3ccc(O)cc3)C(=O)O)NC(=O)C3CCC(=O)OCC(NC(=O)C4CCCN4C(=O)C(Cc4c[nH]c5ccccc45)NC2=O)C(=O)NC(CC(=O)OC1C)C(=O)NC(Cc1c[nH]c2ccccc12)C(=O)N3 (stereo not drawn) do in these assays?
ssDAF12 agonist: 0; hgDAF12 agonist: -2; hcDAF-12 act: -1; DAX1 inh-2: 0

Results for Fc1ccc(-n2nnc(-c3cnc4ccccc4c3)n2)cc1 ?
ssDAF12 agonist: 0; hgDAF12 agonist: 11*; hcDAF-12 act: 9.6*; DAX1 inh-1: -1; DAX1 inh-2: 3; LXRb hcDAF ctr: 0; hcDAF12 ag: 1

Results for O=C1c2ccccc2C(=O)C1c1ccc(Cl)cc1 ?
ssDAF12 agonist: -1; hgDAF12 agonist: 6; hcDAF-12 act: 3; DAX1 inh-1: 1; DAX1 inh-2: 2

What do the screens show for `Cc1noc(C(=O)Nc2ccc(F)c(Cl)c2)c1Cl`?
ssDAF12 agonist: 0; hgDAF12 agonist: 7; hcDAF-12 act: 1; DAX1 inh-1: 1; DAX1 inh-2: 1

What do the screens show for `O=C(c1ccccc1)C1Oc2ccccc2C2CC(c3cccs3)=NN12` (stereo not drawn)?
ssDAF12 agonist: -1; hgDAF12 agonist: 7; hcDAF-12 act: 8.3*; DAX1 inh-1: 4; DAX1 inh-2: 2; LXRb hcDAF ctr: 0; hcDAF12 ag: 3

How did Cc1ccc(NC(=O)c2cc3ccccc3o2)cc1Cl do in these assays?
ssDAF12 agonist: 0; hgDAF12 agonist: 13*; hcDAF-12 act: 8.8*; DAX1 inh-1: 6.8*; DAX1 inh-2: 3; LXRb hcDAF ctr: 1; hcDAF12 ag: 5.9*

What do the screens show for `C/C(=N/NC(=O)c1sc(NS(=O)(=O)c2ccccc2)nc1C)c1ccc(F)cc1`?
ssDAF12 agonist: -1; hgDAF12 agonist: 1; hcDAF-12 act: -2; DAX1 inh-1: 0; DAX1 inh-2: 0

Results for c1ccc(Nc2nc(-c3ccccn3)cs2)cc1 ?
ssDAF12 agonist: 1.3*; hgDAF12 agonist: 13*; hcDAF-12 act: 13*; DAX1 inh-1: 1; DAX1 inh-2: 2; LXRb hcDAF ctr: 2; hcDAF12 ag: 11*

How did CC[C@H](C(=O)Nc1ccccc1N1CCCC1)c1ccccc1 do in these assays?
ssDAF12 agonist: -1; hgDAF12 agonist: 2; hcDAF-12 act: -2; DAX1 inh-2: -1

How did CCC1CCC(NC(=O)Nc2cccc(OC)c2)CC1 (stereo not drawn) do in these assays?
ssDAF12 agonist: -1; hgDAF12 agonist: 19*; hcDAF-12 act: 12*; DAX1 inh-1: 3; DAX1 inh-2: 3; LXRb hcDAF ctr: 1; hcDAF12 ag: 6.2*

What do the screens show for `OC(c1ccccc1)(c1ccccc1)C1CCN(CCCOc2ccc(C(F)(F)F)cc2)CC1`?
ssDAF12 agonist: -1; hgDAF12 agonist: 2; hcDAF-12 act: -1; DAX1 inh-2: 1

Results for CCCc1nc2c(C)cc(Br)cn2c1Cc1ccc(C)cc1 ?
ssDAF12 agonist: 0; hgDAF12 agonist: 5; hcDAF-12 act: 7.4*; DAX1 inh-2: 0; LXRb hcDAF ctr: 0; hcDAF12 ag: 10*

What do the screens show for `CCN1CCc2nc(NC(=O)c3ccccc3)sc2C1`?
ssDAF12 agonist: 1; hgDAF12 agonist: 7; hcDAF-12 act: 8.9*; DAX1 inh-1: -1; DAX1 inh-2: 4.0*; LXRb hcDAF ctr: 1; hcDAF12 ag: 6.8*

High-throughput results as filed in PubChem BioAssay.
